Compounds without any hit were thinned out: in the full panel of roughly 83,000, 20% have a hit.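 A percent growth of 40 corresponds to 60% growth inhibition; 0 means no net growth; -100 means all cells died. Active threshold: below 10.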
How the values were obtained:
Experiment in all cases: NCI-60 one-dose screen, 48 h (100 = growth as untreated, 0 = no growth, -100 = all killed)
Conditions in all cases: 10 µM unless noted
NCI-H23 lung = tested on: NCI-H23 lung
NCI-H226 lung = tested on: NCI-H226 lung
NCI-H322M lung = tested on: NCI-H322M lung
HOP-62 NSCLC = tested on: HOP-62 NSCLC
NCI-H460 lung = tested on: NCI-H460 lung
HOP-92 NSCLC = tested on: HOP-92 NSCLC
NCI-H522 lung = tested on: NCI-H522 lung
A549/ATCC NSCLC = tested on: A549/ATCC NSCLC
786-0 renal = tested on: 786-0 renal
COLO 205 colon = tested on: COLO 205 colon
DU-145 prostate = tested on: DU-145 prostate
K-562 leukemia = tested on: K-562 leukemia
MALME-3M melanoma = tested on: MALME-3M melanoma
MDA-MB-231 breast = tested on: MDA-MB-231 breast
RXF 393 renal = tested on: RXF 393 renal
SF-268 CNS = tested on: SF-268 CNS
SF-295 CNS = tested on: SF-295 CNS
SF-539 CNS = tested on: SF-539 CNS
UACC-257 melanoma = tested on: UACC-257 melanoma
M14 melanoma = tested on: M14 melanoma

Measured: growth

Cn1ncc2c(Nc3ccc(O)cc3)nc(Cl)nc21
inactive: NCI-H23 lung 107% | NCI-H226 lung 91.2% | NCI-H322M lung 96.6% | HOP-62 NSCLC 95.8% | NCI-H460 lung 108% | HOP-92 NSCLC 104% | NCI-H522 lung 88% | A549/ATCC NSCLC 96% | 786-0 renal 111% | COLO 205 colon 108% | DU-145 prostate 113% | K-562 leukemia 90.5% | MALME-3M melanoma 128% | MDA-MB-231 breast 93.7% | RXF 393 renal 96% | SF-268 CNS 97.7% | SF-295 CNS 109% | SF-539 CNS 96.6% | UACC-257 melanoma 105% | M14 melanoma 111%

CCCCCCCCCCCCCCCCCCNC(=S)N/N=C/c1ccc(OC)c(OC)c1
inactive: NCI-H23 lung 93.9% | NCI-H226 lung 99.2% | NCI-H322M lung 98.7% | HOP-62 NSCLC 98.6% | NCI-H460 lung 103% | HOP-92 NSCLC 69.4% | NCI-H522 lung 94.6% | A549/ATCC NSCLC 98.3% | 786-0 renal 102% | COLO 205 colon 104% | DU-145 prostate 102% | K-562 leukemia 98.8% | MALME-3M melanoma 87.4% | MDA-MB-231 breast 92.7% | RXF 393 renal 110% | SF-268 CNS 98.7% | SF-295 CNS 95.7% | SF-539 CNS 93.6% | UACC-257 melanoma 100% | M14 melanoma 104%

CCc1ccc(-c2ccc(COc3ccc(CC4SC(=O)NC4=O)cc3)cc2)cc1 (stereo not given)
inactive: NCI-H23 lung 52.2% | NCI-H226 lung 84.5% | NCI-H322M lung 89.8% | HOP-62 NSCLC 84.5% | NCI-H460 lung 79.3% | HOP-92 NSCLC 60.7% | NCI-H522 lung 45.5% | A549/ATCC NSCLC 64.8% | 786-0 renal 78.1% | COLO 205 colon 99.9% | DU-145 prostate 88.8% | K-562 leukemia 34.8% | MALME-3M melanoma 67.3% | MDA-MB-231 breast 77.3% | RXF 393 renal 102% | SF-268 CNS 76.7% | SF-295 CNS 75.8% | SF-539 CNS 77% | UACC-257 melanoma 86.3% | M14 melanoma 79.6%

CCOC(=O)c1nn(C2CCCCO2)c2ccc(NC(=O)CSc3nc4ccccc4c(=O)[nH]3)cc12 (stereo not given)
inactive: NCI-H23 lung 102% | NCI-H226 lung 97.6% | NCI-H322M lung 92.5% | HOP-62 NSCLC 88.2% | NCI-H460 lung 98.9% | HOP-92 NSCLC 92.5% | NCI-H522 lung 100% | A549/ATCC NSCLC 99.4% | 786-0 renal 91% | COLO 205 colon 126% | DU-145 prostate 102% | K-562 leukemia 99.4% | MALME-3M melanoma 103% | MDA-MB-231 breast 79.9% | RXF 393 renal 71.8% | SF-268 CNS 90.1% | SF-295 CNS 97.6% | SF-539 CNS 82.4% | UACC-257 melanoma 102% | M14 melanoma 100%

Source: PubChem BioAssay (NCI)
